From PubChem BioAssay (NCATS)
Where “and” joins values, the source holds several entries; their conditions need not be identical. Equal values may be shown once. Results filed as inconclusive are left out. Where a call stands in place of a potency, no number is given. Calls of active or inactive are those of the source. Calls follow the shape of the dose curve; as a rule, active = well fitted cell-killing curve with a large enough effect; inconclusive = small, poorly fitted or top-dose-only effect, or effect the other way; inactive = no such curve, though single readings can be large or run the other way.

Assay: Viability qHTS for spleen associated tyrosine kinase inhibitor (SYKi) naive MV4-11 cells (AID 1963823); also: nearly all actives have a fitted effect of over 40% in size
Settings: MV4-11 AML viability, CellTiter-Glo luminescence, 72 h; series mostly up to 45 µM
Source text: Department of Medicine, Hematology/Oncology
University Hospital Frankfurt, Germany.
Trials have shown promising clinical activity of the selective SYK inhibitor entospletinib in patients with high expressing HOXA9/MEIS1 acute leukemias. As the development of resistance mechanisms is a common problem in the use of targeted drugs, we performed a chemical library screen to identify drug sensitivities in SYK inhibitor resistant AML cells. […] Glucocorticoids are potent immunosuppressants which work in part by inhibiting the transcription of cytokine genes.
Described herein is a viability screen to look for activity in the SYK inhibitor naive cell line against four NCATS compound libraries (MIPE 5.0, NPC, NPACT, and Kinase) totaling 11372 compounds. Active hits were reacquired for confirmation and further secondary assay testing.
SEQUENCE No. (e.g., 1, 2, 3, etc.); […] (e.g., Cells, Incubation, Reagent, etc.); VALUE; DESCRIPTION.
1; Media; 2uL; white, solid-bottom Corning assay plate.
2; Compounds; 23nL; Echo acoustic dispenser.
3; Cell; 5uL; 500 cells per well.
4: Incubation; 72hr; 37 C, 5% CO2, 95% humidity.
5; Reagent; 3uL; CellTiter-Glo reagent (Promega).
6; Incubation; 10min; room temperature.
7; Detection; Luminescence; ViewLux plate reader (PerkinElmer).
NOTES (numbers refer to Sequence numbers above
1. Quantitative high-throughput screening (qHTS) of small molecule compounds was conducted on naive SYKi MV4-11 cell line.
2. Twenty-three nanoliter of small molecule compounds were added to each assay plates using the Echo acoustic dispenser (Beckman Coulter).
3. Cells were seeded into the assay plates at a final density of 500 cells in 5uL of media per well using the Multi-drop Combi dispenser.
4. Plates were covered with stainless steel gasketed lids and incubated for 72 hours at standard cell culture conditions.
5. Viability was assessed by adding 3uL of CellTiter-Glo detection reagent (Promega).
6. Plates were covered with gasket lids and incubated for 10 minutes at room temperature.
7. Luminescence was measured on a ViewLux plate reader (PerkinElmer).
Potency is read from the fitted curve at half-maximal effect.

Row | SMILES | Potency | viability (% of control)
1 | NS(=O)(=O)c1cc2c(cc1Cl)NC=NS2(=O)=O | inactive | 
2 | Oc1c(Cl)cc(Cl)c(Cl)c1Cc1c(O)c(Cl)cc(Cl)c1Cl | 8.41 µM (active) | 
3 | O=C(O)c1cn(C2CC2)c2cc(N3CCNCC3)c(F)cc2c1=O | inactive | 
4 | C[C@@H]1O[C@@H](OC[C@H]2O[C@@H](Oc3c(-c4ccc(O)c(O)c4)oc4cc(O)cc(O)c4c3=O)[C@H](O)[C@@H](O)[C@@H]2O)[C@H](O)[C@H](O)[C@H]1O | inactive | 
5 | C[C@@H]1C[C@H]2[C@@H]3C[C@H](F)C4=CC(=O)C=C[C@]4(C)[C@@]3(F)[C@@H](O)C[C@]2(C)[C@@]1(O)C(=O)CO | 0.335 µM (active) | 
6 | C[C@H]1COc2c(N3CCN(C)CC3)c(F)cc3c(=O)c(C(=O)O)cn1c23 | inactive | 
7 | CC1COC(Nc2ccc3ncnc(Nc4ccc(OCc5nccs5)c(Cl)c4)c3c2)=N1 (stereo not given) | 9.2 µM (active) | 
8 | N#CC(CCCN1CCN(/N=C/c2cccnc2)CC1)(c1ccccc1)c1ccccc1 | 2.06 µM (active) | 
9 | Cc1nc(Nc2cnn(C3CCNCC3)c2)nc2c1N(C)C(=O)c1cc3ccccc3cc1N2C | 3.66 µM (active) | 
10 | COc1ccc2cc(C(C)C(=O)Oc3ccc(C(N)=S)cc3)ccc2c1 (stereo not given) | inactive | 
11 | O=C(/C=C/c1ccc(O)cc1)c1ccc(O)cc1O | 18.6 µM (active) | 
12 | O=c1[nH]c2ccccc2n1CCCN1CCN(C(c2ccccc2)c2ccccc2)CC1 | 15 µM (active) | 
13 | CC1(C(=O)O)CCC2(C)CCC3(C)C(=CC(=O)C4C5(C)CCC(OC6OC(C(=O)O)C(O)C(O)C6OC6OC(C(=O)O)C(O)C(O)C6O)C(C)(C)C5CCC43C)C2C1 (stereo not given) | inactive | 
14 | C=C1CC[C@]2(C(=O)O[C@@H]3O[C@H](CO)[C@@H](O)[C@H](O)[C@H]3O)CC[C@]3(C)C(=CCC4[C@@]5(C)C[C@H](O)[C@@H](O[C@@H]6O[C@H](C(=O)O)[C@@H](O)[C@H](O)[C@H]6O)[C@](C)(C=O)C5CC[C@]43C)C2C1 (stereo not given in full) |  | 68.2% [at 9.25 µM] (inactive)
15 | COC(=O)[C@H](O)[C@H]1C(C)(C)[C@H](OC(=O)C(C)C)[C@@]2(O)C(=O)[C@]1(C)C1CC[C@]3(C)C(CC(=O)O[C@H]3c3ccoc3)[C@]13O[C@@H]32 (stereo not given in full) | inactive | 
16 | CC1(C)CC[C@]2(C(=O)O)[C@H](O)C[C@]3(C)C(=CCC4[C@@]5(C)CC[C@H](O[C@@H]6O[C@H](CO[C@@H]7OC[C@H](O)[C@H](O)[C@H]7O[C@@H]7OC[C@@H](O)[C@H](O)[C@H]7O)[C@@H](O)[C@H](O)[C@H]6O[C@@H]6O[C@H](CO)[C@@H](O)[C@H](O)[C@H]6O)C(C)(C)C5CC[C@]43C)[C@@H]2C1 (stereo not given in full) |  | 92.2% [at 9.25 µM] (inactive)
17 | CC(C)c1nc(N(C)S(C)(=O)=O)nc(-c2ccc(F)cc2)c1/C=C/[C@@H](O)C[C@@H](O)CC(=O)O | 8.2 µM (active) | 
18 | Cc1cc(C)c(NC(=O)CN(CC(=O)O)CC(=O)O)c(C)c1Br | inactive | 
19 | COC(=O)CC1CC(c2ccc(O)cc2)=NO1 (stereo not given) | inactive | 
20 | C[C@]1(OC(=O)/C=C\c2ccc(O)cc2)C[C@@H](O)[C@]2(O)C=CO[C@@H](O[C@@H]3O[C@H](CO)[C@@H](O)[C@H](O)[C@H]3O)C12 (stereo not given in full) | inactive | 

Row | SMILES | Potency | viability (% of control)
21 | CNC(=O)c1cc(Oc2ccc(NC(=O)Nc3cc(C(C)(C)C)nn3-c3ccc4ncccc4c3)c(F)c2)ccn1 | 0.0366 µM (active) | 
22 | O=C1CC[C@H](C(=O)N2CCCCC2)N1 | inactive | 
23 | CN(C)c1nc(Cc2ccc(NC(=O)c3ccc4ccccc4c3)cc2)nc(Cl)c1CC(=O)O | inactive | 
24 | COc1cc(NS(=O)(=O)c2ccc(N)cc2)nc(C)n1 | inactive | 
25 | O=C(Nc1nnc(-c2ccco2)o1)c1cc(-c2ccccc2)nc2ccccc12 | 13.2 µM (active) | 
26 | Cc1cc(CO)c(O)c(C(=O)CC2CC(=O)NC(=O)C2)c1 | inactive | 
27 | CC(C)CCCC(C)CCCC(C)CCCCC(C)CCCC(C)CCCC(C)C (stereo not given) | inactive | 
28 | CC(C)(C)C1CCC(CC2=C(O)c3ccccc3C(=O)C2=O)CC1 (stereo not given) | inactive | 
29 | CCC(C(=O)OCCOCCN(CC)CC)c1ccccc1 (stereo not given) | inactive | 
30 | C=CC(=O)Nc1cccc(Nc2nc(Nc3ccc(NC4CN(CCF)C4)cc3OC)ncc2C(F)(F)F)c1 | 1.3 µM (active) and 662 nM (active) | 
31 | O=C(c1ccccc1)c1c(O)cc(O)cc1O[C@@H]1O[C@H](CO)[C@@H](O)[C@H](O)[C@H]1O | inactive | 
32 | NCCCC(N)(C(=O)O)C(F)F (stereo not given) | inactive | 
33 | CC1CCC2C(C)(C)C(O)CCC2(C)C12Cc1c(O)cc3c(c1O2)CN=C3N (stereo not given) | inactive | 
34 | CCOC(=O)c1ccc(OCCC2CCN(c3ccc(C)nn3)CC2)cc1 | inactive | 
35 | COCCN(C)Cc1ccc2nc3sc(C(=O)N(C)C4CCCCC4)cn3c2c1 | inactive | 
36 | CC(CCC1(O)OC2CC3C4CCC5CC(O[C@@H]6O[C@H](CO)[C@@H](O)[C@H](O)[C@H]6O[C@@H]6O[C@@H](C)[C@H](O)[C@@H](O)[C@H]6O)C(O)CC5(C)C4CCC3(C)C2C1C)CO[C@@H]1O[C@H](CO)[C@@H](O)[C@H](O)[C@H]1O (stereo not given in full) |  | 87.7% [at 9.25 µM] (inactive)
37 | CC1(C)CCC(C)(C)c2cc(C#Cc3ccc(C(=O)O)cc3)ccc21 | inactive | 
38 | O=C(O)c1cc2cccc([N+](=O)[O-])c2[nH]1 | inactive | 
39 | Clc1ccc(C2(c3ccc(-c4cn[nH]c4)cc3)CCNCC2)cc1 | 2.31 µM (active) and 2.63 µM (active) | 
40 | O=C(Nc1nc2cccc(-c3ccc(CN4CCS(=O)(=O)CC4)cc3)n2n1)C1CC1 | 2.59 µM (active) and 5.25 µM (active) | 
